Hits are enriched below; roughly 0.25% of the tested compounds scored in any of these assays.
Giardia killer: Giardia lamblia killing | Giardia lamblia trophozoite viability | activity change, % at 7.66 µM, hits read low | 340,000 compounds, 0.15% hits | AID 540267; in the data active means activity change below about -80%; inconclusive means between about -30% and that limit;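 further: parasites exposed to compound for two days anaerobically before the ATP read; on the % scale 0 is the no-effect control and ±100 the full control effect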
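ATP-content bioluminescence gauges trophozoite survival. Cells (100/well) receive compound and incubate anaerobically for 48 hrs at 37 deg C; detection reagent follows for 15-30 min at room temperature.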
Integrin act MD: activators of alpha7 integrin expression for muscular dystrophy | alpha7betagal myoblasts, beta-gal FDG fluorescence, 48 h | Potency, µM (top dose mostly 38.3 µM), without a hit: at the highest dose activation, actives largely listed as activators | 350,000 compounds, 0.064% hits;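 further: potency means the concentration at half of the fitted maximal effect; 100% = response of the positive control SU9516; nearly all actives have a fitted effect of over 60% in size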
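alpha7betagal+/- myoblasts (passage 13, 250/well) treated 48 h at 37C with compounds at 1:260 dilution of DMSO stock. Lysed, then beta-galactosidase activity read as FDG fluorescence (ex 480/em 540) after 30 min, with pre-read for autofluorescence.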
TCR act: T cell receptor activation. primary human leukocytes, anti-CD3, IL-2 HTRF, 48 h. Potency, µM (top dose mostly 9.22 µM), without a hit: top-dose activation of IL-2 secretion, most hits filed as activators. 330,000 tested, under 10 active; further: % of control where 0% means no effect
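Primary human leukocytes were stimulated with a-CD3 beads plus compounds for 48 hr without co-stimulation; secreted IL-2 was quantified by HTRF using a-IL-2-K (europium cryptate) and a-IL-2-d2, excited at 320nm with acceptor emission read at 665nm.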
Chronic BCR inh: inhibitors of chronic active B-cell receptor signaling; ABC-DLBCL IkBa-CBG/CBR reporter, luminescence ratio, 4 h; Potency, µM (top dose mostly 46.1 µM), for the others: top-dose activity change, negative = inhibition, usual class: inhibitors; 340,000 compounds, 0.05% hits; AID 493014; active means well fitted inhibition curve with a large enough effect in the signal ratio, with a control signal flat, not every such curve was filed as active; inconclusive means small, poorly fitted or top-dose-only effect, or effect the other way, or a change in a side signal; the % refers to the signal ratio;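 further: potency means the concentration at half of the fitted maximal effect; plate controls were basal doxycycline-induced cells for no effect and cells given 10 µM MG132 for full effect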
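TMD8 human ABC-DLBCL cells with doxycycline-inducible IκBα–green luciferase fusion and unfused red luciferase, in 0.5% FBS medium; compounds up to 46 uM, 4 h at 37C. Green/red luminescence ratio, filter-overlap corrected, fitted to concentration-response curves.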
Numbers without * were called inactive; [ ] = another dose, or the depositor's remark. Unless noted, the call rests on the fitted dose curve; in most records, active means well fitted curve in the direction sought with a large enough effect; inconclusive means small, poorly fitted or top-dose-only effect, or another doubt; inactive means no such curve, though single readings can be large; an effect the other way counts as inactive or inconclusive.

What do the screens show for `O=C1C=C(Nc2ccc(Cl)cc2Cl)CC(c2ccco2)C1` (stereo not drawn)?
Giardia killer: 12.5; Integrin act MD: 0.0%; TCR act: 6.8%; Chronic BCR inh: 12.6µM*

How did O=C(Nc1ccc(S(=O)(=O)N2CCCC2)cc1)c1ccc([N+](=O)[O-])o1 do in these assays?
Giardia killer: -81.2*; Integrin act MD: -55.2%; TCR act: -0.4%; Chronic BCR inh: inconclusive

What do the screens show for `CCCN1C2CCCC1CC(NC(=O)c1cccc([N+](=O)[O-])c1)C2` (stereo not drawn)?
Giardia killer: 15.6; Integrin act MD: 10µM*; TCR act: 4.6%; Chronic BCR inh: 3.5%

What do the screens show for `COc1ccc(NC(=O)c2cc([N+](=O)[O-])ccc2O)cc1`?
Giardia killer: -89.5*; Integrin act MD: -4.8%; TCR act: 0.6%; Chronic BCR inh: inconclusive

How did COc1ccc(-c2cc3ccccc3oc2=O)cc1NC(=O)c1ccc(Br)o1 do in these assays?
Giardia killer: 8.8; Integrin act MD: 6.0%; TCR act: -0.6%; Chronic BCR inh: 6.2%

What do the screens show for `O=C(Nc1ccc(S(=O)(=O)N2CCOCC2)cc1)c1ccc([N+](=O)[O-])o1`?
Giardia killer: -83.0*; Integrin act MD: -71.4%; TCR act: -0.9%; Chronic BCR inh: -3.7%

How did Cn1ccc(C(=O)Nc2cccnc2Cl)n1 do in these assays?
Giardia killer: -5.1; Integrin act MD: 10µM*; TCR act: 2.9%; Chronic BCR inh: -13.7%

Results for CCCCn1nnc(NC(=O)c2ccc(-c3ccccc3[N+](=O)[O-])o2)n1 ?
Giardia killer: 2.4; Integrin act MD: 1.9%; TCR act: 3.6%; Chronic BCR inh: 2.2%

How did O=C(NC12CC3CC(CC(C3)C1)C2)c1ccc([N+](=O)[O-])o1 do in these assays?
Giardia killer: -93.2*; Integrin act MD: -44.8%; TCR act: 7.4%; Chronic BCR inh: -1.7%

What do the screens show for `COC(=O)c1ccc(C2C(C(=O)c3cc4ccccc4o3)=C(O)C(=O)N2CCN2CCOCC2)cc1` (stereo not drawn)?
Giardia killer: -25.2; Integrin act MD: 10µM*; TCR act: 0.4%; Chronic BCR inh: -16.2%

How did Cc1ccc(CCNC(=O)c2ccc(CNS(=O)(=O)c3ccc(F)cc3)cc2)cc1 do in these assays?
Chronic BCR inh: 11.7%

How did O=[N+]([O-])c1ccc(N2CCN(C(=S)NCc3ccc(Cl)cc3)CC2)cc1 do in these assays?
Giardia killer: 14.6; Integrin act MD: -7.6%; TCR act: -7.6%; Chronic BCR inh: 11.8%

Results for CCCN1CNc2c(c(=O)[nH]c(=S)n2CCc2ccc3c(c2)OCCO3)C1 ?
Giardia killer: 0.8

How did O=C(Nc1cccc2ncccc12)c1ccc([N+](=O)[O-])o1 do in these assays?
Giardia killer: -80.4*; Integrin act MD: -37.0%; TCR act: -1.0%; Chronic BCR inh: inconclusive

Results for Cc1ccc(-c2nnc3n2N=C(c2ccccc2)CS3)cc1 ?
Giardia killer: -7.6; Integrin act MD: 0.0%; TCR act: -5.6%[46.1 µM]; Chronic BCR inh: inconclusive

What do the screens show for `O=C(CSc1nc(=O)[nH]c2c1CCC2)NCc1ccccc1Cl`?
Chronic BCR inh: 4.7%

How did COc1ccc(-n2nc([N+](=O)[O-])c(=NCCc3ccc(Cl)cc3)n2O)cc1 do in these assays?
Giardia killer: -84.1*; Integrin act MD: 30.5%; TCR act: 1.0%; Chronic BCR inh: -1.8%

Results for COc1ccc(C2=Nn3c(nnc3-c3ccc(OC)cc3)SC2)cc1 ?
Giardia killer: 19.8; Integrin act MD: -40.5%[7.66 µM]; TCR act: 3.8%; Chronic BCR inh: 6.51µM*

How did c1cc(-c2cccs2)nc(-c2cccs2)c1 do in these assays?
Giardia killer: 4.9; Integrin act MD: -1.7%; TCR act: -2.9%[46.1 µM]; Chronic BCR inh: inconclusive

Results for COc1ccc(CC(=O)NC2CC(=O)N(c3cccc(F)c3)C2)cc1 (stereo not drawn) ?
Chronic BCR inh: -9.5%

What do the screens show for `O=C(Nc1ccc(N2CCOCC2)cc1)c1ccc([N+](=O)[O-])o1`?
Giardia killer: -84.9*; Integrin act MD: -61.8%; TCR act: -16.6%; Chronic BCR inh: inconclusive

How did COc1ccccc1N=c1c2c([N+](=O)[O-])cc([N+](=O)[O-])cc2n(O)n1-c1ccccc1OC do in these assays?
Chronic BCR inh: -0.7%

What do the screens show for `Cc1cc(C)cc(N=c2c([N+](=O)[O-])nn(-c3ccc(Cl)cc3)n2O)c1`?
Giardia killer: inconclusive; Integrin act MD: -34.2%; TCR act: 1.7%; Chronic BCR inh: 6.9%

How did CCOc1ccc(NC(=O)c2cc(S(=O)(=O)N3CCN(c4ccccc4F)CC3)ccc2F)cc1 do in these assays?
Chronic BCR inh: -12.9%

How did CCOC(=O)C1=C(CC)Nc2ccccc2N=C1NC(=O)c1ccc(OC)c(S(=O)(=O)N2CCCCC2C)c1 (stereo not drawn) do in these assays?
Giardia killer: -18.1; Integrin act MD: 14.1µM*; TCR act: 1.7%; Chronic BCR inh: -13.0%

How did CC(C(=O)Nc1ccc(C#N)cc1)N(C)CC(=O)Nc1cccc(F)c1 (stereo not drawn) do in these assays?
Giardia killer: 75.5; Integrin act MD: 3.98µM*; TCR act: -2.1%; Chronic BCR inh: -3.2%

Results for CCn1nnc(NC(=O)c2ccc([N+](=O)[O-])o2)n1 ?
Giardia killer: -103.0*; Integrin act MD: -53.2%; TCR act: 2.5%; Chronic BCR inh: 1.2%

What do the screens show for `COc1ccc(N2CC(NC(=O)C(=O)c3c(C)[nH]c4ccccc34)CC2=O)cc1` (stereo not drawn)?
Chronic BCR inh: 8.5%

What do the screens show for `CC(=O)OCC(NC(=O)C(COCc1ccccc1)NC(=O)OC(C)(C)C)C1OC(n2ccc(=O)[nH]c2=O)C(OC(C)=O)C1OC(C)=O` (stereo not drawn)?
Giardia killer: 1.8

How did COc1ccc(-n2nc([N+](=O)[O-])c(=NCCc3ccc(OC)c(OC)c3)n2O)cc1 do in these assays?
Giardia killer: -94.3*; Integrin act MD: -19.2%; TCR act: 4.9%[46.1 µM]; Chronic BCR inh: -1.6%

Results for CCCC12CN3CC(C)(CN(C1)C3c1ccc([N+](=O)[O-])o1)C2=O (stereo not drawn) ?
Giardia killer: -87.1*; Integrin act MD: -10.0%; TCR act: 6.4%; Chronic BCR inh: 6.1%

What do the screens show for `CC(C)c1ccc(NC(=O)CN2C(=O)c3ccccc3S2(=O)=O)cc1`?
Giardia killer: 7.5; Integrin act MD: 10µM*; TCR act: -3.1%; Chronic BCR inh: 0.4%

What do the screens show for `CCCCSCCCNC(=O)c1cc(-c2cccnc2)nc2ccc(S(=O)(=O)N3CCC(C)CC3)cc12`?
Chronic BCR inh: 2.8%

What do the screens show for `OC[C@H]1O[C@@H](n2cnc3c(NC4CCCC4)ncnc32)[C@H](O)[C@@H]1O`?
Giardia killer: 13.0; TCR act: -6.4%; Chronic BCR inh: inconclusive

Results for CNC(=S)NNC(=O)CCn1nc(C)c(Br)c1C ?
Giardia killer: -6.0; Integrin act MD: 13.2%[7.66 µM]

Results for Cc1ccc(CNC(=O)C2CCN(Cc3nc(-c4cccc(Br)c4)oc3C)CC2)cc1 ?
Chronic BCR inh: 0.0%

Results for Cc1ccc(CN=c2c([N+](=O)[O-])nn(-c3cccc(C)c3)n2O)cc1 ?
Giardia killer: -83.4*; Integrin act MD: 1.8%; TCR act: -2.1%; Chronic BCR inh: inconclusive
